# Results filed as inconclusive are left out. Entries that show only a call come without a potency. The source made the active and inactive calls. The call rests on the fitted dose curve.
# Target: D(2) dopamine receptor (Homo sapiens) (UniProt P14416)
# Assay: Dopamine D2 receptor (DRD2) small molecule agonists, cell-based qHTS assay (AID 1963594); further: nearly all actives have a fitted effect of over 35% in size
# Details: HEK293-DRD2 cAMP HTRF, agonist mode, 30 min; series mostly up to 92.4 µM
# Source text: National Center for Advancing Translational Sciences [NCATS]
# Division of Preclinical Innovation [DPI]
# U.S. Environmental Protection Agency [EPA]
# National Institutes of Environmental Health Sciences [NIEHS]
# National Toxicology Program [NTP]
# U.S. Food and Drug Administration [FDA]
# DRD2 is the D2 subtype of the dopamine receptor, which is coupled to Gi subtype of G protein-coupled receptor. This G protein-coupled receptor inhibits adenylyl cyclase activity. The DRD2-HEK293 cell line stably expressing D2 dopamine receptor can be used for screening agonists and antagonists of interactions between D2 and its ligands. The Hek293-DRD2 cAMP assay is based on HTRF technology. It measures changes of cAMP accumulation in response to Gi coupled GPCR activation or inhibition.
# Tox21 Assay Protocol Summary:
# DRD2-Hek293 cells were dispensed at 600 cells/3uL/well in 1536-well white plates using a Multidrop Dispenser. After the assay plates were incubated at a 37 C/5% CO2 incubator for 24 h, 1 uL of Ro20-1724 at final concentration of 0.1 mM was transferred to the assay plate by a Flying Reagent Dispenser. Following Ro20-1724 addition, 23 nL of compound dissolved in DMSO, positive controls or DMSO only was added to the assay plates via Wako pintool station. The assay plates were incubated at room temperature for 10 min. Next, 1 uL of NKH477 at 200nM was added into the plates. After the assay plates were incubated at room temperature for an additional 30 min, 2.5 ul/well of cAMP-d2 and 2.5 ul/well of anti-cAMP-cryptate were added respectively into the assay plates using a Flying Reagent Dispenser. The plates were incubated at room temperature for 1 h. The fluorescence intensity in the plates was measured at 340 nm excitation and 665 & 620 nm emission by an Envision plate reader.
# Potency means the concentration at half of the fitted maximal effect.
# Chain of D(2) dopamine receptor (Homo sapiens) (P14416 whole entry, looked up): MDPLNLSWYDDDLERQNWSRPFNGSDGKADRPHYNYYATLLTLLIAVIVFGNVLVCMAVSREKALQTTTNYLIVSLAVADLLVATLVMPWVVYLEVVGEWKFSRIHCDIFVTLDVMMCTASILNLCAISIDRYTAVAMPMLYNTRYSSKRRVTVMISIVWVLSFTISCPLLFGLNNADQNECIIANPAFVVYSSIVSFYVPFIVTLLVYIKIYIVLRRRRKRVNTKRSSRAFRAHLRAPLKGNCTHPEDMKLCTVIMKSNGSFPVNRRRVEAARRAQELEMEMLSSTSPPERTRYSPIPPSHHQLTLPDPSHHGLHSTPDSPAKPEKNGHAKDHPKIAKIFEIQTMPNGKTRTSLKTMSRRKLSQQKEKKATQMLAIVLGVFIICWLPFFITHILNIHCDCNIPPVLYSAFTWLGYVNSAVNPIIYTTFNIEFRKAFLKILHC
Compound,Potency,activation
CN1CCN(C(=O)O[C@H]2c3nccnc3C(=O)N2c2ccc(Cl)cn2)CC1,inactive,
COC(N)=O,inactive,
CC[N+]1(C)CCCC(OC(=O)C(O)(c2ccccc2)c2ccccc2)C1 (stereo not given),inactive,
O=[N+]([O-])c1ccccc1Cl,inactive,
CC(Cc1ccccc1)NCCn1cnc2c1c(=O)n(C)c(=O)n2C (stereo not given),inactive,
S=C=NCCc1ccccc1,inactive,
O=[N+]([O-])O.O=[N+]([O-])O.[Cd],inactive,
O=C1c2ccccc2C(=O)c2ccccc21,,-2.1% [at 19 µM] (inactive)
Clc1ccccc1N1CCNCC1,inactive,
CCN[C@@H](C)Cc1ccccc1,inactive,
O=C1c2ccccc2C(=O)C1C(=O)C(c1ccccc1)c1ccc(Cl)cc1 (stereo not given),inactive,
COc1cc(CC#N)cc(OC)c1OC,inactive,
BrC(Br)C(Br)(Br)Br,inactive,
ClCCCCl,inactive,
C[C@@H]1O[C@@H](O[C@@H]2C=C3CC[C@@H]4[C@H](CC[C@]5(C)[C@@H](c6ccc(=O)oc6)CC[C@]45O)[C@@]3(C)CC2)[C@H](O)[C@H](O)[C@H]1O,inactive,
Cc1nc(N(C)C)nc(OC(=O)N(C)C)c1C,inactive,
O=C(O)c1cccc(Cl)c1,inactive,
ClC(Cl)Br,inactive,
NC1=NC(=O)C(c2ccccc2)O1 (stereo not given),inactive,
ClC=C(Cl)Cl,inactive,

Compound,Potency,activation
CCCCCCCCP(=O)(O)O,inactive,
[Cl][Sb]([Cl])[Cl],inactive,
CCOC(=O)CC(=O)CCl,inactive,
Clc1ccc(-c2ccc(Cl)c(Cl)c2Cl)c(Cl)c1Cl,inactive,
CCCCCCCCBr,inactive,
CCCN(CCC)CCc1c[nH]c2ccccc12,21.4 µM (active),
CCOP(=S)(S)OCC,inactive,
C#CCN1C(=O)COc2cc(F)c(N3C(=O)C4=C(CCCC4)C3=O)cc21,inactive,
COc1cc(CC(C)N)c(OC)cc1Br (stereo not given),20 µM (active),
N#CNC#N,inactive,
CN[C@@H](C)[C@H](O)c1ccccc1,inactive,
N#CN,inactive,
C=CC(=O)N(C)C,inactive,
CN(C)c1ccc(N=Nc2ccccc2)cc1,inactive,
CC(C)(C)NCC(O)c1cc(Cl)c(N)c(Cl)c1 (stereo not given),inactive,
O=C1OC(=O)C2C1C1(Cl)C(Cl)=C(Cl)C2(Cl)C1(Cl)Cl (stereo not given),inactive,
CC(C)(C)c1cc([N+](=O)[O-])cc(C(C)(C)C)c1O,inactive,
Cc1ccc(C)c2ccccc12,inactive,
CC1Sc2c(C(=O)O)c(=O)c3cc(F)c(N4CCNCC4)cc3n21 (stereo not given),inactive,
O.O.O.O.O.O.O=S(=O)([O-])[O-].[Ni+2],inactive,

# From PubChem BioAssay (Tox21)
